Screening data as filed in PubChem.
In the library only some 0.34% were active in any assay of this set; here they are far more common.
Vif-A3F inh = qHTS for Inhibitors of Vif-A3F Interactions: qHTS; HeLa A3F-eYFP + Vif (tagged APOBEC3F with the HIV-1 protein that degrades it), YFP fluorescence increase; Potency, µM (series often up to 46.1 µM), inactives show top-dose activity, negative = active; actives 0.2% (n = 390,000); also: potency is read from the fitted curve at half-maximal effect; % of control where 0% means no effect; nearly all actives have a fitted effect of over 65% in size
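HeLa cells stably expressing A3F-eYFP plus Vif, plated and incubated overnight at 37 deg C, then exposed to compounds overnight at 37 deg C. Blocked degradation read as raised yellow fluorescence (Ex 488/Em 500-530).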
miR-21 act = qHTS Assay for Modulators of miRNAs and/orActivators of miR-21; AID 2288, 2010; HeLa miR-21 FLuc reporter, luciferase, 48 h; Potency, µM (titrated, usually from 38.3 µM), for inactives: at the highest dose activity change, positive = activation, hits mostly activators; 340,000 tested, under 10 active;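 also: % of control where 0% means no effect; miR-21 action dims this reporter so a rising signal means less miR-21 action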
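HeLa cells endogenously expressing miR-21, stably carrying CMV-driven firefly luciferase with a downstream miR-21 binding site, 2000 cells/well. Titrations up to approximately 40 uM, 48 hours; luciferase luminescence read.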
Vif-A3G inh = qHTS for Inhibitors of Vif-A3G Interactions: qHTS; HeLa A3G-eYFP + Vif (tagged APOBEC3G with the HIV-1 protein that degrades it), YFP fluorescence, overnight; Potency, µM (doses to about 46.1 µM), inactives show at the top dose activity, negative = active, usual class: inhibitors; actives 0.076% (n = 410,000); DNA dC->dU-editing enzyme APOBEC-3G (Homo sapiens), Q9HC16; also: potency is read from the fitted curve at half-maximal effect; % is scaled to controls: 0 for no effect and ±100 for the full control effect; nearly all actives have a fitted effect of over 60% in size
Target sequence (Q9HC16 whole entry, looked up): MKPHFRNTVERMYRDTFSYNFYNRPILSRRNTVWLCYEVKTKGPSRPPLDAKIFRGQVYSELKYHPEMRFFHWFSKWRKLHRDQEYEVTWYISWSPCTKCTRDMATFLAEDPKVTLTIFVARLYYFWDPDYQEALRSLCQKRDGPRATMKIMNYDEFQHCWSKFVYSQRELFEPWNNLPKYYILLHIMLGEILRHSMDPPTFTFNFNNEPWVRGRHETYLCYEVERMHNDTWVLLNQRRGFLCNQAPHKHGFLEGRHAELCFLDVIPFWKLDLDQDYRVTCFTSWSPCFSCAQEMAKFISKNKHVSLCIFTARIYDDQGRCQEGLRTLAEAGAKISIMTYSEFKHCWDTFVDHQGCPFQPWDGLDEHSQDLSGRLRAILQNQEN
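Read-out is eYFP fluorescence (Ex 488/Em 500-530) from Vif-expressing HeLa A3G-eYFP cells; more signal means A3G escaped Vif-mediated degradation. Cells plated overnight, compound pinned in, incubated overnight at 37 deg C.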
Epigenetic reg = Quantitative High-Throughput Screen for Regulators of Epigenetic Control | murine LDR cells, GFP reporter derepression, 30 h | Potency, µM (titrated, usually from 53.9 µM), for inactives: at the top dose GFP activation, most hits filed as activators | actives 0.2% (n = 280,000); also: potency is read from the fitted curve at half-maximal effect; % of control where 0% means no effect; nearly all actives have a fitted effect of over 60% in size
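In this reporter-derepression format, murine cells bearing a silenced integrated CMV-GFP locus incubate with test compound (30 h, 37 C), then are washed and imaged; fluorescent objects of 20–120 um count as induced cells.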
* = called active by the depositor; i = inactive; u = inconclusive; x = no result given. Calls follow the shape of the dose curve; as a rule, active = well fitted curve in the direction sought with a large enough effect; inconclusive = small, poorly fitted or top-dose-only effect, or another doubt; inactive = no such curve, though single readings can be large; an effect the other way counts as inactive or inconclusive.

SMILES | Vif-A3F inh | miR-21 act | Vif-A3G inh | Epigenetic reg
Cc1ccc(C(=O)N2CCc3ccccc32)cc1C | 0.7% | x | -0.6% | x
COc1cc(-c2cc(O)c(-c3ccc4ccccc4n3)c(=O)[nH]2)cc(OC)c1OC | 11.2µM* | x | 10µM* | x
COc1cc2c(cc1OC)-c1nc3ccccc3c(=O)n1C(C)(C)C2 | 2.3% | -4.1% | -0.4% | -0.3%
CC(C)OC(=O)c1cc(C(=O)c2cc(F)ccc2O)coc1=N | 11.2µM* | -4.3% | u | 1.6%
O=C1/C(=C/c2cccs2)CCC/C1=C\c1cccs1 | -15.5% | -67.0% | -12.0% | x
COc1cccc(CC(=O)Nc2ccc(S(=O)(=O)N3CCCCC3)cc2)c1 | -6.7% | x | -2.8% | x
Cc1ccc2nc(/C(C#N)=C\c3ccc([N+](=O)[O-])o3)[nH]c2c1 | u | -0.2% | 6.31µM* | 1µM*
O=C(CC1CC2CCC1C2)Nc1nc(-c2ccccn2)cs1 (stereo not given) | 12.6µM* | 2.4% | 1.1% | 3.9%
CCN(CC)c1ccc(NC(=O)C2CCN(S(=O)(=O)c3cnc[nH]3)CC2)c(C)c1 | 0.2% | -1.2% | 4.0% | -1.4%
O=C(C(=O)N1CCCCCC1)c1c[nH]c2ccccc12 | -1.5% | -9.4% | 0.5% | x
COc1ccc(O)c(C(=O)c2coc(=N)c(C(=O)Nc3ccc(SC(F)F)cc3)c2)c1 | 12.6µM* | 21.0% | 5.4% | -4.4%
COc1ccccc1CNS(=O)(=O)c1ccc2c(c1)NC(=O)CC(=O)N2 | 0.9% | -0.9% | 3.3% | -0.8%
CSc1ccccc1NC(=O)CSCc1nc2sc(C)c(C)c2c(=O)[nH]1 | -30.4% | x | -9.1% | x
Cn1cccc1/C=C1\CCC/C(=C\c2cccn2C)C1=O | u | -58.6% | u | 12.6µM*
CCN(CC)c1ccc(/C=C(\C#N)c2nc(-c3cccs3)c(NC(C)=O)s2)cc1 | x | -2.5% | x | 1.58µM*
COC(=O)c1ccc(NC(=O)c2nc(S(=O)(=O)Cc3ccccc3F)ncc2Cl)cc1 | x | x | -28.6% | x
COc1ccc2c(c1)c1nc3ccccc3nc1n2Cc1ccc(OC)c(OC)c1 | 25.1µM* | -8.7% | u | u
CCOCCCNc1nc2c(C)cccn2c(=O)c1/C=C1\SC(=S)N(C(C)CC)C1=O (stereo not given) | i | 2.8% | u | 3.16µM*
CCCOc1ccc2cc(C(=O)NCc3ccccc3)c(=O)oc2c1 | 31.6µM* | 0.1% | -229.1% | x
CCOCCCNc1nc2c(C)cccn2c(=O)c1/C=C1\SC(=S)N(CC(C)C)C1=O | u | -0.1% | -27.7% | 11.8%
Cc1cnc2c(C)cccc2c1/C=C/c1ccc(N(C)C)cc1 | x | x | -16.2% | x
COC(=O)c1cc(NC(=O)c2ccccc2)c(=O)oc1/C=C/Nc1ccc(Oc2ccccc2)cc1 | 8.91µM* | 0.7% | u | u
CC(=O)c1cccc(NC(=S)N2CCc3ccccc32)c1 | 0.0% | -35.7% | 4.0% | x
CCc1cccc2cc3c(N)c(C(=O)Nc4ccc(S(=O)(=O)N5CCCC5)cc4)sc3nc12 | u | -7.0% | 3.55µM* | 11.2µM*
COc1ccc(/C=N/NC(=O)c2cc(-c3ccc(Cl)cc3)n[nH]2)cc1OC | x | x | x | -4.8%
SMILES | Vif-A3F inh | miR-21 act | Vif-A3G inh | Epigenetic reg
COc1cnc(-c2ccccn2)nc1Oc1ccc(F)cc1F | 11.2µM* | -31.9% | -1.3% | -0.5%
Cc1ccc2nc(/C(C#N)=C\c3cc(C)n(-c4cccc([N+](=O)[O-])c4)c3C)[nH]c2c1 | -4.0% | 9.4% | 0.0% | 2.2%
Cc1cccc2cc3c(N)c(C(=O)N4CCc5ccccc54)sc3nc12 | 4.47µM* | -10.3% | u | u
Cc1cccc(NC(=O)CSc2cn(CC(=O)N3CCC(C)CC3)c3ccccc23)c1C | 6.0% | 9.0% | 1.8% | -2.4%
COc1cc2c(cc1OC)C1=CC(=O)C(=O)N1C(C)(C)C2 | u | -36.3% | 7.08µM* | 1.1%
Cc1cc(/C=C2\SC(=S)N(Cc3ccco3)C2=O)c(C)n1-c1ccccc1 | 20µM* | -42.9% | u | u
CCS(=O)(=O)N1CCc2cc(C(=O)N3CCN(c4cccc(C(F)(F)F)c4)CC3)ccc21 | -6.2% | 20.8% | 12.6µM* | -5.8%
Cc1ccc2nc(/C(C#N)=C\c3ccc(N4CCOCC4)o3)[nH]c2c1 | -15.2% | -53.0% | u | 14.1µM*
O=c1[nH]c2ccccc2n2c(=S)[nH]nc12 | 22.4µM* | -4.7% | 5.2% | 0.0%
C[n+]1cc(C(=O)N2CCCCC2)ccc1/C=C/c1c[nH]c2ccccc12 | u | 3.5% | 11.2µM* | 12.6%
CCc1ccccc1S(=O)(=O)Cc1ccc(C(=O)NCCc2ccc(Cl)cc2)o1 | 2.5% | u | -4.1% | -0.3%
CC(=O)c1cccc(NC(=S)N2c3ccccc3CC2C)c1 (stereo not given) | 4.9% | -5.4% | 8.91µM* | -1.2%
CCC(=O)N1CCc2cc(Br)cc(S(=O)(=O)CCC(=O)NCc3ccc(F)cc3)c21 | 2.2% | 4.5% | -4.0% | -1.0%
COc1ccc(C(=O)Nc2cc(C(C)=O)c(C)oc2=O)cc1 | u | 15.6% | -3.0% | 2.1%
CCOC(=O)CNC(=O)Nc1cc(C(=O)NCc2ccc(C(C)C)cc2)ccc1N1CCCC1 | 0.2% | -0.7% | -2.5% | -3.3%
Cc1cccc2cc3c(N)c(C(=O)Nc4ccc(N5CCOCC5)cc4)sc3nc12 | u | -7.5% | 12.6µM* | u
Cc1ccc(C)c2nc3sc(C(=O)N4CCOCC4)c(N)c3cc12 | u | -42.1% | 10µM* | -0.1%
CC(C)OC(=O)c1cc(C(=O)c2cc(Br)ccc2O)coc1=N | u | 0.7% | -19.7% | u
Cc1cc(NC(=O)c2ccco2)cc(-c2nc3cc(Cl)ccc3o2)c1O | 11.2µM* | -8.8% | u | u
Cc1oc2ccc(O)c(CN3CCN(C)CC3)c2c1C(=O)Nc1cccc(C(F)(F)F)c1 | -9.9% | 18.2% | 8.5% | 3.7%
Cc1sc2nc(CSCC(=O)Nc3ccccc3C#N)[nH]c(=O)c2c1C | 12.6µM* | 0.4% | -2.9% | 2.0%
COc1cc(-c2cc(C(=O)Nc3ccc(O)cc3)c3ccccc3n2)cc(OC)c1OC | 2.5% | 23.3% | -8.8% | 1.3%
O=C(COCc1cc(-c2cccs2)on1)NCc1ccc(F)cc1 | 4.6% | -6.6% | 3.0% | -0.4%
Cc1ccc(NC(=O)C(C)Sc2nc(-c3ccccc3)c(C#N)c(=O)[nH]2)c(C)c1 (stereo not given) | -7.3% | 3.4% | 2.9% | 0.8%
CCn1c2ccccc2c2c3ncc4cccn4c3ccc21 | 25.1µM* | u | u | 3.7%
COc1ccc(C2C(C(=O)Nc3ccccc3)=C(C)Nc3nc(-c4ccccc4Cl)nn32)cc1OC (stereo not given) | 0.8% | -12.2% | -10.5% | 0.2%
O=c1[nH]c2ccccc2n2c(C(F)(F)F)nnc12 | 10µM* | -5.0% | -26.1% | x
Cc1ccc2oc(-c3cc(NC(=O)c4cccs4)cc(C)c3O)nc2c1 | 1.1% | -4.5% | -0.9% | 0.0%
COc1ccc2oc(=O)c(C(=O)NCc3ccccc3)cc2c1 | 0.0% | -0.2% | 0.3% | x
Cc1cc(C)c2nc3sc(C(=O)N4CCOCC4)c(N)c3cc2c1 | u | 9.5% | u | u
